Marburg entry inh: qHTS for inhibitors of binding or entry into cells for Marburg Virus | 300,000 tested, 1.8% active | Marburg virus pseudotyped entry inhibition, cell reporter | Potency, µM (doses to about 37.8 µM), most hits filed as inhibitors; calls by dose curve; tested in HEK293 cells
Lassa entry inh: qHTS for Inhibitors of binding or entry into cells for Lassa Virus. Lassa virus pseudotype entry inhibition, cell reporter. Potency, µM (doses to about 37.9 µM), most hits filed as inhibitors. 300,000 tested, 1.2% active; calls by dose curve; tested in HEK293 cells; note: nearly all actives have a fitted effect of over 50% in size
HCMV inh: qHTS Assay for inhibitors of the human cytomegalovirus (HCMV); HFF cells, HCMV-luciferase reporter, 72 h; active compounds read low; activity change, negative = inhibition, % at 57.5 µM; 410,000 tested, 4.5% active; AID 1259415, 2018; in the data active = activity change below about -60%; inconclusive = no clear call, values can overlap the other calls; inactive = above about -39%
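Two compound doses tested in HFFs infected with HCMV-luciferase, MOI 1 PFU/cell, 72 h at 37C. Lysate luminescence read with OneGlo; data normalized against buffer-only and 10uM Salinomycin inhibitor controls.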
FMDV inh: High Throughput Screening for Foot and Mouth Disease Virus Antivirals; FMDV antiviral cell-based qHTS; Potency, µM (top dose mostly 57.9 µM), usual class: inhibitors; 410,000 tested, 1.2% active; calls by dose curve; tested in HEK293T cells; note: read-out not given here; nearly all actives have a fitted effect of over 45% in size
Giardia FBPA inh: qHTS Assay for Inhibitors of Fructose-1,6-bisphosphate Aldolase from Giardia Lamblia; Potency, µM (series often up to 59.6 µM), most hits filed as inhibitors; AID 2451, 2010; A8B2U2; purified Giardia FBPA; 290,000 tested, 0.71% active; note: nearly all actives have a fitted effect of over 55% in size
Target sequence (A8B2U2 whole entry, looked up): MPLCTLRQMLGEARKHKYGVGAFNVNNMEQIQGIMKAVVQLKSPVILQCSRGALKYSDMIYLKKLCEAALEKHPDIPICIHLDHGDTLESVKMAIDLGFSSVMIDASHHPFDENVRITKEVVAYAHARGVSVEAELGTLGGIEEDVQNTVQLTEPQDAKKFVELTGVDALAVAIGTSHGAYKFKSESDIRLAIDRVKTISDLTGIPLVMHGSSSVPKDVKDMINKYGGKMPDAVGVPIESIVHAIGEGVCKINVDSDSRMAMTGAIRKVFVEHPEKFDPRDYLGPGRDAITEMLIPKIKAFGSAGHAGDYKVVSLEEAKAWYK
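40 nM FBPA preincubated 10 min at RT with compound (up to 57.5 uM final), then substrate plus GAPDH/TPI/NAD/arsenate coupling and diaphorase/resazurin added. Fluorescence read after 20 min at RT, 525/598 nm.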
HCV inh: qHTS Assay for Inhibitors of Hepatitis C Virus (HCV); Huh7.5.1 HCVcc-Cre infection, luciferase reporter, 44 h; AID 651820, 2012; 340,000 tested, 3.4% active; Potency, µM (series often up to 41.8 µM), actives largely listed as inhibitors
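Luciferase read-out (15 sec integration) after a 15 min room-temperature substrate step quantifies HCVcc-Cre infection. Cells, 1,000 per well, had compound added 4 h post-plating, then virus at ~0.5 moi, and were cultured 44 h.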
Numbers stand for hits; [ ] = dose if it differs, or a comment. This is a sample that favours compounds with a hit; in the whole collection about 8.3% have one here. Unless noted, calls come from the whole dose curve; as a rule, active = well fitted curve in the direction sought with a large enough effect; inconclusive = small, poorly fitted or top-dose-only effect, or another doubt; inactive = no such curve, though single readings can be large; an effect the other way counts as inactive or inconclusive.

What do the screens show for `CC(C)CC(=O)N1CCN(S(=O)(=O)c2ccc3ccccc3c2)CC1`?
Marburg entry inh: inactive; Lassa entry inh: inactive; HCMV inh: -88; FMDV inh: inconclusive; Giardia FBPA inh: inactive; HCV inh: inconclusive

How did CO[C@]1(NC(=O)C2SC(=C(C(N)=O)C(=O)O)S2)C(=O)N2C(C(=O)O)=C(CSc3nnnn3C)CS[C@H]21 (some centres undefined) do in these assays?
Giardia FBPA inh: inactive

Results for CCOc1ccc(NC(=O)Cn2c(=O)c(CNc3ccc(CC)cc3)cc3cc4c(cc32)OCO4)cc1 ?
Lassa entry inh: inconclusive; HCMV inh: inactive; FMDV inh: inactive

What do the screens show for `Cc1ccc(-n2c(=O)c3sc4ccccc4c3n(CC(=O)NC3CCCC3)c2=O)cc1C`?
Marburg entry inh: inactive; Lassa entry inh: inactive; HCMV inh: -71; FMDV inh: inactive

Results for Cc1cc(NC(=O)c2cc(-c3ccccc3)on2)no1 ?
Marburg entry inh: inconclusive; Lassa entry inh: inactive; HCMV inh: inactive; FMDV inh: inactive; Giardia FBPA inh: inactive; HCV inh: inactive

How did O=C(Cn1c(=O)n(-c2cccc(Cl)c2)c(=O)c2sc3ccccc3c21)N1CCCC1 do in these assays?
Marburg entry inh: inactive; Lassa entry inh: inactive; HCMV inh: -81; FMDV inh: inactive

Results for O=C(Nc1ccc(S(=O)(=O)Nc2ncccn2)cc1)c1ccc(Cl)c([N+](=O)[O-])c1 ?
Marburg entry inh: inactive; Lassa entry inh: inactive; HCMV inh: inactive; FMDV inh: inactive; Giardia FBPA inh: inactive; HCV inh: inactive

How did C=CCN(C(=O)CCC(=O)O)[C@H]1CC(=O)N(c2ccc(OCCC)cc2)C1=O do in these assays?
Marburg entry inh: inactive

How did Cc1cnc(C)c(-c2ccc(F)c3c2OC(CNC(=O)Cc2c(C)[nH]c4ccccc24)C3)n1 (centres undefined) do in these assays?
FMDV inh: inactive

How did Cc1cc(N2CCN(c3nc4ccccc4s3)CC2)n2ncnc2n1 do in these assays?
Marburg entry inh: inconclusive; Lassa entry inh: inconclusive; HCMV inh: -101.8; FMDV inh: 11.2µM; Giardia FBPA inh: inactive; HCV inh: 3.16µM

What do the screens show for `COc1cccc(Cn2c(=O)c(-c3ccc(Cl)cc3)nc3cnc(OC)nc32)c1`?
FMDV inh: inactive; Giardia FBPA inh: inactive

What do the screens show for `O=[N+]([O-])c1ccc(-c2nc(-c3ccc(F)cc3)c(-c3ccncc3)[nH]2)cc1`?
Marburg entry inh: 8.2µM; Lassa entry inh: inconclusive; Giardia FBPA inh: inactive

How did COc1ccc(CNC(=O)c2cnc(N3CCN(Cc4ccccc4C#N)C3=O)s2)cc1OC do in these assays?
HCMV inh: inactive

Results for Cn1nc(-c2ccccc2)c(/C=N/O)c1Cl ?
Marburg entry inh: inactive; Lassa entry inh: inactive; HCMV inh: inactive; FMDV inh: inactive; Giardia FBPA inh: inactive; HCV inh: inactive

What do the screens show for `COc1ccc(-n2cc(-c3ccc4c(c3)OCO4)n(CC(=O)Nc3cccc(C)c3C)c2=O)c(OC)c1`?
Marburg entry inh: inconclusive; Lassa entry inh: inconclusive; HCMV inh: -86.0; FMDV inh: inconclusive

Results for O=C(c1ccc(Oc2ccc(C(F)(F)F)cc2[N+](=O)[O-])cc1)N1CCOCC1 ?
Marburg entry inh: inconclusive; Lassa entry inh: inconclusive; HCMV inh: -83; FMDV inh: inconclusive; Giardia FBPA inh: inactive; HCV inh: inactive

Results for COC(=O)[C@]12CCCCC=C1N(Cc1cccc3ccccc13)C(=O)[C@H](CC(=O)NCc1ccc(OC)c(OC)c1)C2 ?
HCMV inh: -86; FMDV inh: 14µM

How did S=C(NCc1ccccc1)N1CCn2cccc2C1c1cccnc1 (centres undefined) do in these assays?
Marburg entry inh: inconclusive; Lassa entry inh: inconclusive; HCMV inh: -71.5; FMDV inh: inactive; Giardia FBPA inh: inactive; HCV inh: inactive

What do the screens show for `COc1ccc(C2CC(=O)c3cc(-c4nc(-c5cccc([N+](=O)[O-])c5)cs4)c(=O)n(-c4ccccc4C)c3C2)cc1` (centres undefined)?
Marburg entry inh: inconclusive; Lassa entry inh: inactive; HCMV inh: inactive; FMDV inh: inactive

Results for CCCOC(=O)C(C)n1c(-c2ccccc2)nc2ccccc2c1=O (centres undefined) ?
Marburg entry inh: inactive; Lassa entry inh: inactive; HCMV inh: inactive; FMDV inh: inactive; Giardia FBPA inh: inactive; HCV inh: inactive

How did CNCC/C=C1/c2ccccc2CSc2ccccc21 do in these assays?
Marburg entry inh: inconclusive; Lassa entry inh: inconclusive; HCMV inh: inactive; FMDV inh: inactive; Giardia FBPA inh: inactive; HCV inh: 10µM

Results for CCC(=O)N1CCc2cc(S(=O)(=O)CCC(=O)Nc3ccc(Cl)c(C(F)(F)F)c3)ccc21 ?
Marburg entry inh: inactive; Lassa entry inh: inactive; HCMV inh: -91.2; FMDV inh: inactive

How did CCOC(=O)Cc1c(C)c2ccc(N(CC)CC)cc2oc1=O do in these assays?
Marburg entry inh: inactive; Lassa entry inh: inactive; HCMV inh: inactive; FMDV inh: inactive; Giardia FBPA inh: inactive; HCV inh: 10µM

What do the screens show for `CCCCCCSc1cc(-c2nc3cnccn3c2NCc2ccccc2)ccc1OC`?
FMDV inh: inactive; HCV inh: inactive

How did COC(=O)Nc1cc(C)nc2ccccc12 do in these assays?
Marburg entry inh: inactive; Lassa entry inh: inactive; HCMV inh: inactive; FMDV inh: inactive; Giardia FBPA inh: inactive; HCV inh: inactive

What do the screens show for `COc1ccc(-c2noc(CCC(=O)NCCc3cccc(C)c3)n2)cc1`?
Marburg entry inh: inactive; Lassa entry inh: inconclusive; HCMV inh: inactive; FMDV inh: inactive; Giardia FBPA inh: inactive; HCV inh: 8.9µM

Results for Cc1cc(C)n2nc(/C(C#N)=C/c3ccccn3)c(C#N)c2n1 ?
Marburg entry inh: inconclusive; Lassa entry inh: 10µM; HCMV inh: inactive; FMDV inh: inconclusive; Giardia FBPA inh: inactive; HCV inh: inactive

Assay outcomes: PubChem, National Center for Advancing Translational Sciences (NCATS)
